Assay outcomes: PubChem BioAssay, National Center for Advancing Translational Sciences (NCATS)
Many of the other results were omitted from the sample, so hits are more common in it than they were.
Cycloheximide cs: affects cycloheximide protein synthesis inhibition readout, counter-screen; AID 2314; cell reporter, cycloheximide protein synthesis inhibition counterscreen; max response, %; actives 12% (n = 300,000); in the data active = max response mostly above about 13%, no sharp cut-off; inactive = mostly below about 14%; also: read at 38.3 µM for the half of the compounds with a filed dose; 0% is about no effect
Sm TGR inh: blocks Schistosoma mansoni thioredoxin glutathione reductase | purified TGR, DTNB reduction, TNB absorbance 405 nm | Potency, µM (highest dose often 114 µM), for the others: at the highest dose activity change, negative = inhibition, actives largely listed as inhibitors | actives 3% (n = 360,000) | Q962Y6; also: potency is read from the fitted curve at half-maximal effect; % is scaled to controls: 0 for no effect and ±100 for the full control effect; nearly all actives have a fitted effect of over 60% in size
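Kinetic colorimetric format: TGR-catalysed, NADPH-driven DTNB reduction monitored via TNB absorbance. Enzyme dispensed at 20 nM; compound exposure 15 min at room temperature before reaction start.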
TbPYK inhibitor: T. brucei pyruvate kinase inhibition | Q57TT1 | TbPYK enzyme, Kinase-Glo Plus ATP luminescence, 45 min | Potency, µM (top dose mostly 76.8 µM), inactives show at the highest dose activity, negative = inhibition, actives largely listed as inhibitors | actives 0.12% (n = 410,000) | AID 624173; also: potency is read from the fitted curve at half-maximal effect; % is scaled to controls: 0 for no effect and ±100 for the full control effect; nearly all actives have a fitted effect of over 50% in size
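Luminescent Kinase-Glo Plus end-point after 45 min room-temperature reaction of T. brucei pyruvate kinase started with 130 uM ADP (final). Buffer TEA 50 mM pH 7.2 with KCl, MgCl2, BSA, Tween-20; titration-based qHTS with fitted concentration-effect curves.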
LmPK inh: LmPK (Leishmania mexicana) enzyme inhibition; Q27686; purified LmPK, Kinase-Glo ATP luminescence, 1 h; Potency, µM (doses to about 57.5 µM), without a hit: at the highest dose activity change, negative = inhibition, usual class: inhibitors; actives 0.37% (n = 290,000); AID 1721; also: potency is read from the fitted curve at half-maximal effect; % is scaled to controls: 0 for no effect and ±100 for the full control effect
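In 50 mM imidazole pH 7.2 with 7 mM MgCl2, LmPK (0.1 nM) turned over PEP (0.5 mM) and ADP (0.1 mM) for 1 h at room temperature. Luciferase read-out of ATP.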
Shiga inhibitor: blocks Shiga toxin action in Vero cells | inhibition, % at 38.7 µM | Vero cells, Shiga toxin protein synthesis inhibition reporter | AID 2315 | actives 9.2% (n = 290,000); in the data active = inhibition mostly above about 28%, no sharp cut-off; inactive = mostly below about 43%; also: 0% is about no effect
FBPA Giardia inh: inhibitors of Giardia lamblia fructose-1,6-bisphosphate aldolase. A8B2U2. purified Giardia FBPA. Potency, µM (top dose mostly 59.6 µM), without a hit: at the top dose activity, negative = inhibition, usual class: inhibitors. actives 0.71% (n = 290,000). AID 2451; also: potency is read from the fitted curve at half-maximal effect; % is scaled to controls: 0 for no effect and ±100 for the full control effect; nearly all actives have a fitted effect of over 55% in size
Target sequence (A8B2U2 whole entry, looked up): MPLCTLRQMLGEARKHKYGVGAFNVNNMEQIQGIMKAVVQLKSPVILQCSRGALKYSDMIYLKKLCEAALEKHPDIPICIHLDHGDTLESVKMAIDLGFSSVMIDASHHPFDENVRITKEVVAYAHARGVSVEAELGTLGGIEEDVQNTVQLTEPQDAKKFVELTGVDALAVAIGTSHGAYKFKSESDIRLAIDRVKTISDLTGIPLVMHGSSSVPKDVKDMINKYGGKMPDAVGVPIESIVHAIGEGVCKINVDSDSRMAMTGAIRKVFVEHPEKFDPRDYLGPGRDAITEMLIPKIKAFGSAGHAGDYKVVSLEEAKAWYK
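40 nM FBPA preincubated 10 min at RT with compound (up to 57.5 uM final), then substrate plus GAPDH/TPI/NAD/arsenate coupling and diaphorase/resazurin added. Fluorescence read after 20 min at RT, 525/598 nm.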
Active calls of the source: *; [ ] = another dose, or the depositor's remark. Unless noted, calls follow the shape of the dose curve; as a rule, active = well fitted curve in the direction sought with a large enough effect; inconclusive = small, poorly fitted or top-dose-only effect, or another doubt; inactive = no such curve, though single readings can be large; an effect the other way counts as inactive or inconclusive.

For CCn1c(CNC(=O)c2ccco2)nnc1SCC(=O)c1ccc(F)cc1 the results were Cycloheximide cs -2.5, Sm TGR inh 4.9%, TbPYK inhibitor 5.4%, LmPK inh -0.5%, Shiga inhibitor 11.4 and FBPA Giardia inh -4.8%.
Screening Cc1cc(C(=O)N/N=C/c2cccs2)n[nH]1 returned Cycloheximide cs 28.6*, Sm TGR inh 68.5%, TbPYK inhibitor -4.6%, LmPK inh -13.2%, Shiga inhibitor 54.3* and FBPA Giardia inh 1.2%.
For CC(=O)c1c(C)[nH]c(C(=O)Nc2cccc(C)n2)c1C the results were Cycloheximide cs 30.3*, Sm TGR inh 0.8%, TbPYK inhibitor -2.4%, LmPK inh -17.3% and Shiga inhibitor 59.2*.
`O=C(CCNC(=O)c1ccc(Br)cc1)NCc1ccccn1` gave Sm TGR inh 0.3% and TbPYK inhibitor -0.1%.
`COC(=O)C1=C(C(=O)OC)[C@@H]2N(C)c3ccccc3[C@@]23C[C@@H](CO)N(C(=O)c2cc(C)oc2C)C3=N1` gave LmPK inh -3.0%[11.5 µM] and FBPA Giardia inh 0.2%[12.9 µM].
Screening O=C(/C=C\c1ccco1)Nc1cc([N+](=O)[O-])ccc1F returned Cycloheximide cs -0.9, Sm TGR inh inconclusive, TbPYK inhibitor 7.8%, LmPK inh -0.1%, Shiga inhibitor 8.2 and FBPA Giardia inh 2.9%.
COC(=O)c1sc(NC(=O)c2ccco2)nc1C was read as Cycloheximide cs 11.7, Sm TGR inh -4.0%, TbPYK inhibitor -5.5%, LmPK inh -26.4%, Shiga inhibitor 52.1 and FBPA Giardia inh 8.9%.
Screening Cc1cccc(OCC(=O)Nc2ccncc2)c1C returned Cycloheximide cs 12.4*, Sm TGR inh 67.6%, TbPYK inhibitor -1.0%, LmPK inh -1.2%, Shiga inhibitor 3.2 and FBPA Giardia inh 10.6%.
For Cc1cccc(N2CCN(c3ccc(C(=O)O)cc3NC(=O)c3cccc(Cl)c3)CC2C)c1 (stereo unspecified) the results were Sm TGR inh 3.3% and TbPYK inhibitor -7.3%.
For CCc1cc(-c2n[nH]c(C)c2-c2ccccc2Cl)c(O)cc1OC the results were Cycloheximide cs 31.6*, Sm TGR inh 3.7%, TbPYK inhibitor 1.9%, LmPK inh -0.8%, Shiga inhibitor 80.1* and FBPA Giardia inh -19.7%.
Screening Cc1ccc(NC(=O)Cc2c(C(=O)O)n(C)c3ccccc23)cc1F returned Cycloheximide cs 11.9, Sm TGR inh 2.7%, TbPYK inhibitor 0.3%, LmPK inh 24.9%, Shiga inhibitor 44.4 and FBPA Giardia inh 21.5%.
`COc1ccc(C(=O)O/N=C(\N)Cc2ccc(Cl)cc2)cc1OC` gave Cycloheximide cs 9.7, Sm TGR inh -9.6%, TbPYK inhibitor -7.0%, LmPK inh 1.6%, Shiga inhibitor 22.6 and FBPA Giardia inh 4.0%.
Cc1cc(N/N=C/c2ccc(O)cc2)nc(NS(=O)(=O)c2ccccc2)n1 was read as Cycloheximide cs -1.1, Sm TGR inh 6.2%, TbPYK inhibitor 5.1%, LmPK inh 18.1%, Shiga inhibitor -7.5 and FBPA Giardia inh 0.6%.
COc1ccc(-c2c3c(=O)n(C)c(=O)n(C)c3cn2Cc2ccccn2)cc1 was read as Cycloheximide cs -2.4, Sm TGR inh 28.2µM*, TbPYK inhibitor -3.6%, LmPK inh 3.9%, Shiga inhibitor 42.4 and FBPA Giardia inh -21.2%.
CCC(=O)N1CCN(c2ccc(NC(=O)c3ccc([N+](=O)[O-])o3)cc2Cl)CC1 was read as Cycloheximide cs -22.6, Sm TGR inh inconclusive, TbPYK inhibitor 4.1%, LmPK inh -5.0%, Shiga inhibitor -34.6 and FBPA Giardia inh -28.0%.
`CCCCn1nnnc1C(c1cc2ccccc2o1)N1CCN(C(=O)OC(C)(C)C)CC1` (stereo unspecified) gave TbPYK inhibitor 6.8%.
For C#Cc1cccc(NC(=O)c2ccc(Cl)cc2Cl)c1 the results were Cycloheximide cs 20.4*, Sm TGR inh 9.6%, TbPYK inhibitor -2.0%, LmPK inh -11.9%, Shiga inhibitor 69.9* and FBPA Giardia inh -5.8%.
O=C(Nc1nccs1)c1ccc(N2CCOCC2)c([N+](=O)[O-])c1 was read as Cycloheximide cs 50.2*, Sm TGR inh -2.4%, TbPYK inhibitor -10.3%, LmPK inh -3.0% and Shiga inhibitor 86.1*.
Screening Cc1cccc(N2CCN(C(=O)C3COc4ccccc4O3)CC2)c1C (stereo unspecified) returned Cycloheximide cs 23.6*, Sm TGR inh -1.2%, TbPYK inhibitor -2.6%, LmPK inh -0.1%, Shiga inhibitor 51.7* and FBPA Giardia inh 3.8%.
